From PubChem BioAssay (NCATS)
Inconclusive results are not listed. Entries that show only a call come without a potency. Activity calls are given as the source filed them. The call rests on the fitted dose curve; in most records, active means well fitted curve in the direction sought with a large enough effect; inconclusive means small, poorly fitted or top-dose-only effect, or another doubt; inactive means no such curve, though single readings can be large; an effect the other way counts as inactive or inconclusive.

Key:
[1] = target: Aldehyde dehydrogenase, mitochondrial (Homo sapiens) (UniProt P05091); test: qHTS for Inhibitors of the Aldehyde Dehydrogenase Family (ALDH2) Primary screen (AID 2061308); conditions: ALDH2 enzyme inhibition qHTS, 1536-well; series mostly up to 56 µM; further: nearly all actives have a fitted effect of over 55% in size
[2] = target: Retinaldehyde dehydrogenase 3 (Homo sapiens) (UniProt P47895); test: qHTS for Inhibitors of the Aldehyde Dehydrogenase Family (ALDH1A3) Primary screen (AID 2061315); conditions: ALDH inhibition qHTS; series mostly up to 56 µM

Row | SMILES | Potency [1] | Potency [2]
1 | O=C(CNC(=O)c1ccc(Cl)cc1)OC(C(=O)Nc1cc(C(F)(F)F)ccc1Cl)c1ccccc1 (stereo unspecified) | inactive | inactive
2 | CC(=O)Nc1sc2c(c1-c1nc3ccccc3s1)CCS(=O)(=O)C2 | inactive | inactive
3 | COc1cc(F)c(S(=O)(=O)N2CCN(S(=O)(=O)c3ccc4c(c3)OCCO4)CC2)c(F)c1 | inactive | inactive
